From PubChem BioAssay (NCI)
The panel holds about 83,000 compounds, 20% with a hit somewhere; the sample as a whole holds those more often.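 The endpoint reported here, percent growth, reads 100 for growth as untreated, 0 for no net growth and -100 for all cells dead.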 Values without a mark were called inactive. Calls of active or inactive are those of the source. How the source made its calls: active means growth percent below 10; inactive means the rest.

Tested on: HL-60(TB) leukemia
Assay: NCI-60 one-dose screen, 48 h (100 = growth as untreated, 0 = no growth, -100 = all killed)
Conditions: 10 µM unless noted

Compound	growth
Cc1ccc(NCC(=O)Nn2c(COc3ccccc3)nc3ccccc3c2=O)cc1	93.9%
CCOc1ccc(/C=N/NC(=O)Cn2nc(Cc3ccc(OC)cc3)c3onc(C)c3c2=O)cc1	57.5%
Cc1ccc2nc3c(nc2c1)c1cc(I)ccc1n3CCN(C)C	13.7%
O=C(Nc1cccc(-c2cn(-c3ccc4oc(=O)ccc4c3)nn2)c1)Nc1cc(C(F)(F)F)cc(C(F)(F)F)c1	34.3%
CCOC(=O)C1=C(N)N(c2ccccc2)C2=C(C(=O)CC(C)(C)C2)C1c1ccccc1Cl (configuration not stated)	-23% (active)
CN(C)c1nc(NCCNS(=O)(=O)c2ccc(C3=Nc4c(N)nc(N)nc4NC(c4ccc(F)cc4)C3)cc2)nc(Nc2ccc(F)cc2)n1 (configuration not stated)	-25.1% (active)
COc1cccc2nc(Nc3cccc(NC(=O)c4ccc(CN5CCN(C)CC5)c(C(F)(F)F)c4)c3)ccc12	-53.1% (active)
COc1c(F)ccc(C(=O)Nc2ccc3nc(NC(=O)C4CCCN(S(=O)(=O)c5cccc(Cl)c5)C4)sc3c2)c1F (configuration not stated)	76.8%
COc1cc(-c2nc3cc(Cl)c(Cl)cc3[nH]2)ccc1OCc1nnc(-c2ccc(Br)cc2)o1	-62% (active)
CN1CCCN(Cc2ccc(C(=O)Nc3cccc(Nc4ccc5cc(O)ccc5n4)c3)cc2C(F)(F)F)CC1	73.7%
Cc1ccc(S(=O)(=O)N2CCN(S(=O)(=O)c3oc(-c4ccccc4)nc3C#N)CC2)cc1	69.4%
O=C(N/N=C/c1ccc(-c2cccc([N+](=O)[O-])c2)s1)c1[nH]c2ccc(Br)cc2c1-c1ccccc1	81.4%
CN(C)c1nc(NCCNS(=O)(=O)c2ccc(C(=O)/C=C/c3ccc(C(F)(F)F)cc3)cc2)nc(N2CCOCC2)n1	-25.1% (active)
CNCc1cccc2c1OCCCCCC[C@@](C)(O)CC1(CC1)S(=O)(=O)c1ccc(cc1)-c1cnc(N)c(n1)C(=O)N2	-61.1% (active)
CCN1CCN(Cc2ccc(NC(=O)c3cccc(-n4cc(-c5ccc(NC(C)=O)nc5)nn4)c3)cc2C(F)(F)F)CC1	65.4%
CCOC(=O)CNC(=O)CN(Cc1ccccc1)C(=O)[C@@]1(C)CCC[C@]2(C)[C@H]3CC4C(C(C)C)=C[C@]3(CC[C@H]21)[C@@H]1C(=O)CCC(=O)[C@H]41	2.73% (active)
COc1cc(CNC(=O)C[C@H](C)CCC=C(C)C)ccc1OCc1cn(-c2ccccc2Cl)nn1	41.1%
Cn1cc(-c2cc(N)n3nc(-c4c[nH]c5ccc(Cl)cc45)cc3n2)c2cccnc21	-59.8% (active)
COc1ccc(C(=O)/C=C/c2ccc(OC)c(OCc3ccccc3)c2)cc1OC	2.91% (active)
COc1ccc(NC(=O)[C@H](CO)NC(=O)OC(C)(C)C)cc1C(=O)Nc1cccc(C2CC(=O)c3c(cc(OC)c(OC)c3OC)O2)c1 (some centres not stated)	58.1%
CCCCCCCCc1ccc(S(=O)(=O)Nc2ccc(CC)cc2C(=O)O)cc1	120%
O=C(NO)c1ccc(-c2nc3ccc4[nH]ncc4c3c3c2CCCC3)cc1	-18.7% (active)
Cc1ccc(/C=C/c2n(Cc3ccc4ccccc4c3)c3ccccc3[n+]2Cc2ccc3ccccc3c2)cc1	-45.5% (active)
CN1CCN(CCS(=O)(=O)Nc2cc(-c3ccc4ncnc(Nc5ccc(F)c(Cl)c5)c4c3)cnc2Cl)CC1	19.2%
CCCCCCCCOc1cccc(S(=O)(=O)Nc2ccc(C)cc2C(=O)O)c1	101%
COc1ccc(C(=O)NC(=S)N2CCN(c3ncnc4c3cnn4-c3ccccc3)CC2)cc1	80.5%
COc1ccc(-c2ccc(/C=N/NC(=O)c3[nH]c4ccc(Br)cc4c3-c3ccccc3)o2)cc1	6.17% (active)
